Screens as filed in PubChem.
Hits are enriched below; roughly 10% of the tested compounds scored in any of these assays.
BAZ2B inh: blocks human BAZ2B | Q9UIF8 | AlphaScreen BAZ2B-H3K14Ac peptide displacement | Potency, µM (highest dose often 114 µM), inactives show at the top dose activity change, negative = inhibition, actives largely listed as inhibitors | 4.4% of 360,000 active | AID 504333; further: potency means the concentration at half of the fitted maximal effect; on the % scale 0 is the no-effect control and ±100 the full control effect; nearly all actives have a fitted effect of over 60% in size
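AlphaScreen luminescence quantifies BAZ2B engagement of H3K14Ac peptide; the protein and biotinylated peptide are both at 50 nM final, buffer PBS pH 7.4 with 0.01% Tween-20, all steps at room temperature.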
G9a block: inhibitors of human histone lysine methyltransferase G9a. Q96KQ7. G9a H3K9 monomethylation, AlphaScreen, 2 h. Potency, µM (top dose mostly 102 µM), for the others: at the top dose activity, negative = inhibition, most hits filed as inhibitors. 8.8% of 350,000 active. AID 504332; further: potency means the concentration at half of the fitted maximal effect; on the % scale 0 is the no-effect control and ±100 the full control effect; nearly all actives have a fitted effect of over 75% in size
Target sequence (Q96KQ7 913-1193 limits assumed): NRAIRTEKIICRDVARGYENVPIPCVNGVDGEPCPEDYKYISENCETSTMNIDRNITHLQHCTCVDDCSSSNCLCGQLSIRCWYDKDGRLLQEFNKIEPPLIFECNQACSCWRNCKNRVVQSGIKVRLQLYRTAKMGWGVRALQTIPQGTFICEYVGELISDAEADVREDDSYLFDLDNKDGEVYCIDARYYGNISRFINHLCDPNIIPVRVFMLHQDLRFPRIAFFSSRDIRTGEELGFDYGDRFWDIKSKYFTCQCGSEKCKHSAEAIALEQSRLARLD
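Quantitative HTS format: methyltransferase activity on a biotin-tagged H3K9 peptide is measured by AlphaScreen, using a rabbit anti-monomethyl-H3K9 antibody with streptavidin donor and anti-IgG acceptor beads. Final levels are 20 nM enzyme, 500 nM peptide, 20 uM SAM; 2 h RT.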
JMJD2A Tudor inh: inhibitors of human JMJD2A Tudor domain; AlphaScreen JMJD2A-Tudor / H3K4me3 peptide binding; Potency, µM (highest dose often 114 µM), without a hit: at the highest dose activity change, negative = inhibition, hits mostly inhibitors; 4.4% of 390,000 active; O75164; further: potency means the concentration at half of the fitted maximal effect; on the % scale 0 is the no-effect control and ±100 the full control effect; nearly all actives have a fitted effect of over 50% in size
CtBP-E1A blk: inhibitors of CtBP/E1A interaction | AlphaScreen GST-E1A/His-CtBP binding, 1536-well; stronger effect = lower value | activity change, % (concentration not given with the values) | 0.49% of 340,000 active; in the data active means activity change below about -65%; inconclusive means mostly about -30% to -63%; further: on the % scale 0 is the no-effect control and ±100 the full control effect
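AlphaScreen with 125 nM GST-E1A and 125 nM His-CtBP (5X stocks) in Tris pH 8.0, 300 mM NaCl, BSA, Tween 20, TCEP. Compounds preincubated 2 h at 37 deg C, then glutathione donor/nickel acceptor beads added for 1 h at 37 deg C in dark.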
HP1b chromo inh: blocks HP1-beta chromodomain binding to methylated histone tails; P83916; AlphaScreen HP1-beta / biotin-H3K9me3 peptide binding; Potency, µM (doses to about 114 µM), without a hit: at the highest dose activity change, negative = inhibition, hits mostly inhibitors; 0.56% of 390,000 active; further: potency means the concentration at half of the fitted maximal effect; nearly all actives have a fitted effect of over 70% in size
Target sequence (P83916 whole entry, looked up): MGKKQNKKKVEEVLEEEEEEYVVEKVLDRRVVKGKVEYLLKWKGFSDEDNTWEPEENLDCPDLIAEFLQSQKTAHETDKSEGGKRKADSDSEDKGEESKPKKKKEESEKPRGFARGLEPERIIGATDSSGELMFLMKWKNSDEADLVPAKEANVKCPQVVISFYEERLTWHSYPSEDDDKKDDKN
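Compound inhibition of the preformed complex between 50 nM HP1-beta and 50 nM biotinylated H3K9me3 peptide was read by AlphaScreen. Buffer was PBS pH 7.4 with 0.01% Tween-20. Incubations ran 30 min at room temperature, with 10 ug/mL donor/acceptor beads.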
Six1-Eya2 blk: inhibitors of human Six1/Eya2 interaction; Q15475+O00167; AlphaScreen GST-Six1/His-Eya2 binding, biochemical; stronger effect = lower value; activity change, % (test concentration not listed); 0.56% of 360,000 active; AID 651725; in the data active means activity change below about -65%; inconclusive means mostly about -30% to -63%; further: on the % scale 0 is the no-effect control and ±100 the full control effect
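Homogeneous AlphaScreen proximity assay pairing GST-Six1 with His-tagged Eya2 (added as 5X mix: 250 nM and 500 nM) in 50 mM Tris pH 8.0, 300 mM NaCl, 1 mM TCEP. Glutathione donor and nickel acceptor beads; 1 h, 37 °C, dark.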
* marks the source's active call; other numbers are inactive results; ? = inconclusive; . = no result shown; [ ] = another dose, or the depositor's remark. Unless noted, the call rests on the fitted dose curve; in most records, active means well fitted inhibition curve with a large enough effect; inconclusive means small, poorly fitted or top-dose-only effect; inactive means no such curve, though single readings can be large or run the other way.

SMILES | BAZ2B inh | G9a block | JMJD2A Tudor inh | CtBP-E1A blk | HP1b chromo inh | Six1-Eya2 blk
O=C(CSc1n[nH]c(-c2ccncc2)n1)c1cccc([N+](=O)[O-])c1 | -31% | 22µM* | -15% | -13 | 27% | -12
CC1=NN(c2ccc(C)cc2)C(=O)/C1=C\C=C\c1ccccc1 | 2.5µM* | 4.5µM* | 4.5µM* | 0 | 5.6µM* | 7
COc1ccc(N2CCN(C(CNC(=O)C3CCCCC3)c3ccco3)CC2)cc1 (stereo not drawn) | -7% | 45µM* | -32% | -4 | ? | -1
Cc1nnc(N2CCN(c3ccccc3F)CC2)c2c1nnn2Cc1ccccc1 | 1% | 10%[59 µM] | -1% | . | 43% | .
CC1(C)CC(=O)C2=C(C1)O[C@@]1(CCCCN3C(=O)c4ccccc4C3=O)Cc3cc(C#N)ccc3C2O1 | -2%[22.9 µM] | . | . | . | . | .
CCOc1ccc(NCc2nnc(SCc3ccc(Cl)cc3)n2-c2ccccc2)cc1 | 14µM* | 25µM* | 22µM* | ? | ? | ?
O=[N+]([O-])c1ccc(S(=O)(=O)Nc2cccc(-c3ccc(N4CCOCC4)nn3)c2)cc1 | -26% | 25µM* | -15% | -3 | 9% | -9
COc1ccc(S(=O)(=O)N2CCCCC2)cc1NC(=O)c1cnc(C)cn1 | -2% | 5%[12.7 µM] | 1% | 1 | 43% | 0
COCCCNc1nc2c(S(=O)(=O)c3ccc(C)c(C)c3)nnn2c2ccc(Cl)cc12 | -1% | 7%[59 µM] | 3% | . | 46% | .
COc1ccc(CNC(=O)Cn2nc(C)c3nn(-c4ccc(Cl)cc4)c(C)c3c2=O)cc1 | 8% | 17%[59 µM] | -13% | . | 16%[57 µM] | .
Cc1ccsc1/C=C1\SC(N)=NC1=O | -5%[57.1 µM] | 9% | -10% | -4 | 26% | -20
CCCS(=O)(=O)Nc1cc2c(cc1NCc1ccccc1)n(C)c(=O)n2C | 50µM* | 16µM* | -26% | . | 11% | .
O=C(c1ccc(NC(=S)NCc2ccco2)cc1)N1CCCCC1 | -26% | 50µM* | -25% | 12 | -5% | 4
CCN1CCN(CCCNC(=O)c2cc3c(=O)n(C)c4ccccc4c3s2)CC1 | . | -8%[59 µM] | 3% | . | 62% | .
O=C1N/C(=C/c2ccc(N3CCOCC3)o2)C(=O)N1c1ccccc1 | -27% | 10µM* | ? | -4 | -20% | -10
Cc1c(O)c(CN(C)C)cc2c1oc(=O)c1ccccc12 | -5% | ? | -10% | -1 | 0% | 2
CCN(Cc1ccccc1)C(=O)C1CCC(CNS(=O)(=O)c2ccc3c(c2)CCCC(=O)N3)CC1 (stereo not drawn) | -19% | -32%[59 µM] | -16% | . | 24% | .
O=C1C(=Cc2ccco2)C(=O)c2ccccc21 | ? | 13µM* | ? | -3 | -16% | -7
COc1ccc(OC)c(Nc2cc(C)nc3ccc(C)cc23)c1 | . | . | -28% | -14 | -7% | -4
CCN1C(=O)/C(=C\N2CCCCCC2)SC1=S | -38% | ? | ? | -8 | ? | -7
CCOC(=S)N/C(=N\S(C)(=O)=O)c1ccccc1 | -19% | 16µM* | -11%[11.4 µM] | -12 | 19% | 4
CC(=O)OCC1=C(C(=O)O)N2C(=O)C(NC(=O)c3ccc(COc4cccc(Cl)c4Cl)o3)C2SC1 (stereo not drawn) | 50µM* | 32µM* | ? | -11 | -4% | -28
Cc1ccc(C)c(N2CCN(S(=O)(=O)c3cc(-c4cc(C)no4)ccc3C)CC2)c1 | -7% | -7%[59 µM] | -16% | . | 26% | .
O=C(CNCc1ccco1)Nc1cc(S(=O)(=O)N2CCOCC2)ccc1N1CCOCC1 | . | . | 18µM* | 0 | ? | 8
COc1ccc(CN2CCN(C(=O)c3ccco3)CC2)c(OC)c1OC | . | . | 25µM* | 8 | ? | 4
SMILES | BAZ2B inh | G9a block | JMJD2A Tudor inh | CtBP-E1A blk | HP1b chromo inh | Six1-Eya2 blk
CCc1ccc(-c2nn(CC(=O)Nc3ccccc3C)c3c2cnc2ccc(C)cc23)cc1 | -11% | 13%[59 µM] | -20% | . | -9% | .
CCOc1cc(C2Sc3ccccc3NC3=C2C(=O)c2ccccc23)ccc1O (stereo not drawn) | . | 13µM* | 14µM* | . | ? | .
O=C(O)c1ccc(N2C(=O)CC(N3CCN(c4cccc(C(F)(F)F)c4)CC3)C2=O)cc1 (stereo not drawn) | 7% | 40µM* | -5% | 0 | 91% | 15
O=C(O)c1ccc2c(c1)C(=O)N(Cc1ccco1)C2=O | -23% | 56µM* | ? | 0 | -19% | 24
CCOC(=O)c1[nH]c2ccc(C)cc2c1N | -39% | 1.8µM* | ? | -5 | -9% | -4
Oc1ccc(N2CCN(c3ccnc4cc(Cl)ccc34)CC2)cc1 | ? | 8.9µM* | 56µM* | -8 | ? | -19
O=C1NC(=S)SC1=Cc1ccccc1Cl | . | . | ? | ? | ? | -7
CCOc1ccccc1N1CCN(C(=O)c2ccccc2SCC(=O)N2CCCC2)CC1 | -20% | ? | -10% | 7 | 57% | 3
COC(=O)C1=CN(Cc2ccc(OC)cc2)C=C(C(=O)OC)C1c1cccs1 | 56% | . | 72% | 44 | 104% | 28
NS(=O)(=O)c1ccc(NC(=S)NCc2ccco2)cc1 | ? | 3.2µM* | -29% | 0 | ? | -5
Nn1c(SCc2cn3cc(Cl)ccc3n2)nnc1-c1ccncc1 | -22% | 45µM* | -13% | 0 | 1% | -2
O=C(Nc1nnc(SCC(=O)N2CCOCC2)s1)C1CC(=O)N(c2ccccc2)C1 (stereo not drawn) | -8% | 26%[59 µM] | -5% | -21 | 45% | -8
CC(=O)N1[C@H](Cc2ccccc2)C=C[C@]1(C)C(=O)NCc1ccc(C)o1 | -11% | 6.3µM* | -20% | 5 | 19% | -1
Cc1ccc(NC(=O)Cn2cccc2)cc1C | ? | ? | -24% | 1 | 10% | -8
